Assay outcomes: PubChem BioAssay, National Center for Advancing Translational Sciences (NCATS)
FMDV inh: foot and mouth disease virus antiviral activity; FMDV antiviral cell-based qHTS; Potency, µM (doses to about 57.9 µM), without a hit: at the top dose activity change, negative = inhibition, actives largely listed as inhibitors; 1.2% of 410,000 active; AID 1159524; calls by dose curve; tested in HEK293T cells; also: read-out not given here; potency is read from the fitted curve at half-maximal effect; % is scaled to controls: 0 for no effect and ±100 for the full control effect; nearly all actives have a fitted effect of over 45% in size
Cycloheximide cs: affects cycloheximide protein synthesis inhibition readout, counter-screen | AID 2314 | max response, % | cell reporter, cycloheximide protein synthesis inhibition counterscreen | 12% of 300,000 active; in the data active = max response mostly above about 13%, no sharp cut-off; inactive = mostly below about 14%; also: read at 38.3 µM for the half of the compounds with a filed dose; 0% is about no effect
Shiga inhibitor: inhibitors of Shiga toxin in Vero cells; 9.2% of 290,000 active; Vero cells, Shiga toxin protein synthesis inhibition reporter; inhibition, % at 38.7 µM; in the data active = inhibition mostly above about 28%, no sharp cut-off; inactive = mostly below about 43%; also: 0% is about no effect
Sm TGR block: S. mansoni TGR enzyme inhibition; 3% of 360,000 active; Q962Y6; AID 485364; Potency, µM (titrated, usually from 114 µM), for the others: at the top dose activity change, negative = inhibition, usual class: inhibitors; purified TGR, DTNB reduction, TNB absorbance 405 nm; active = well fitted inhibition curve with a large enough effect; inconclusive = small, poorly fitted or top-dose-only effect; inactive = no such curve, though single readings can be large or run the other way; also: potency is read from the fitted curve at half-maximal effect; % is scaled to controls: 0 for no effect and ±100 for the full control effect; nearly all actives have a fitted effect of over 60% in size
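Kinetic colorimetric format: TGR-catalysed, NADPH-driven DTNB reduction monitored via TNB absorbance. Enzyme dispensed at 20 nM; compound exposure 15 min at room temperature before reaction start.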
Active calls of the source: *. Sampled rows, rich in hits. Any-hit rate of the full collection: about 12%.

Results for Cn1nnnc1N=N/C(=N/Nc1ccccc1)c1ccccc1 ?
FMDV inh: -6%; Cycloheximide cs: 17*; Shiga inhibitor: 45; Sm TGR block: -12%

What do the screens show for `O=C(Nc1ccc(Br)cn1)c1coc(=O)c(Br)c1`?
FMDV inh: 13%; Cycloheximide cs: 45*; Shiga inhibitor: 49*; Sm TGR block: -32%

What do the screens show for `CCn1cc(C(=O)N2CCN(c3cccc(Cl)c3)CC2)c(=O)c2cc(S(=O)(=O)N3CCOCC3)ccc21`?
FMDV inh: -18%; Sm TGR block: 0%

How did Oc1ccc(C=NNc2nc3ccccc3s2)c(O)c1 do in these assays?
FMDV inh: 13%

How did COc1cc(/C=C/C(=O)c2ccc([N+](=O)[O-])o2)ccc1O do in these assays?
FMDV inh: inconclusive; Sm TGR block: 3.2µM*

What do the screens show for `CCn1ccc(C(=O)Oc2ccc(C(C)C)cc2)n1`?
Cycloheximide cs: 36*; Shiga inhibitor: 71*; Sm TGR block: 0%

What do the screens show for `Cc1nn(C(=O)c2cccc(Cl)c2)c(C)c1S(=O)(=O)N1CCOCC1`?
FMDV inh: inconclusive; Sm TGR block: 20µM*

How did C/C(N)=C(/C#N)C(=O)COC(=O)C1CCC(C(C)(C)C)CC1 (stereo not drawn) do in these assays?
FMDV inh: -20%; Cycloheximide cs: 16*; Shiga inhibitor: 56*; Sm TGR block: 6%

What do the screens show for `CCc1cccc(C)c1NC(=O)CSc1nnc(CC)n2c1cc1occc12`?
FMDV inh: 22µM*; Sm TGR block: 1%

What do the screens show for `CCOC(=O)c1c(NC(=O)c2nn(CC)cc2Br)c(C#N)cn1-c1ccccc1`?
Cycloheximide cs: -7; Shiga inhibitor: -18; Sm TGR block: -3%

How did O=C(O)c1ccc(NC2=C(N3CCOCC3)C(=O)c3ccccc3C2=O)cc1 do in these assays?
FMDV inh: -22%; Cycloheximide cs: -1; Shiga inhibitor: 15; Sm TGR block: inconclusive

What do the screens show for `O=C(N/N=C/c1cn(-c2ccccc2)nc1-c1ccc2c(c1)OCCO2)c1ccncc1`?
FMDV inh: 20%; Cycloheximide cs: 29*; Shiga inhibitor: 50*; Sm TGR block: 0%

What do the screens show for `COc1ccc(Cn2nnnc2CN(Cc2cc3cc(C)ccc3[nH]c2=O)C2CCCC2)cc1`?
Cycloheximide cs: -2; Shiga inhibitor: -9; Sm TGR block: 35µM*

Results for Cc1nc2cc([N+](=O)[O-])ccc2c(=O)n1-c1ccc(Br)cc1 ?
FMDV inh: 13%; Cycloheximide cs: -2; Shiga inhibitor: 2; Sm TGR block: inconclusive

What do the screens show for `Cc1ccc(CN2CCc3nnc(C(NC(=O)c4ccoc4)C(C)C)n3CC2)cc1C` (stereo not drawn)?
FMDV inh: 6%

Results for Cc1ccc(-c2onc(C)c2C)cc1S(=O)(=O)NC1CCC(C)CC1 (stereo not drawn) ?
FMDV inh: 19%; Sm TGR block: 8%

How did COc1ccc(C(=O)OC2CC3CC[C@H](C2)N3C(C)=O)cc1OC (stereo partly drawn) do in these assays?
FMDV inh: -13%

What do the screens show for `COc1ccc2[nH]c(=O)c(CN(Cc3nnnn3Cc3ccco3)C3CCCCC3)cc2c1`?
FMDV inh: -10%; Cycloheximide cs: 7; Shiga inhibitor: -1; Sm TGR block: 56µM*

Results for COc1cccc(CN2CC(C(=O)NCCCc3ccncc3)CCC2=O)c1 (stereo not drawn) ?
FMDV inh: -17%; Cycloheximide cs: -4; Shiga inhibitor: -10; Sm TGR block: -20%

Results for CC(=O)Nc1nnc(SCc2ccccc2F)s1 ?
FMDV inh: 50%; Cycloheximide cs: 24*; Shiga inhibitor: 44*; Sm TGR block: 0%

Results for CC(/C=N/NC(=O)CN1CCN(Cc2ccc(Cl)cc2)CC1)=C\c1ccco1 ?
FMDV inh: inconclusive; Cycloheximide cs: -6; Shiga inhibitor: -6; Sm TGR block: 79µM*

Results for Cc1c(-c2nsc(NC(=O)c3ccccc3)n2)nnn1-c1ccc(C(F)(F)F)c(Cl)c1 ?
FMDV inh: -4%; Sm TGR block: -6%

How did CCc1ccc(CN(C)C(=O)CCc2nnc(Cc3cccc(C)c3)o2)nc1 do in these assays?
FMDV inh: 13%; Cycloheximide cs: 2; Shiga inhibitor: 23; Sm TGR block: -22%

What do the screens show for `Cc1ccc(OCc2cc(=O)n3cc(C)sc3n2)c(NC(=O)c2ccco2)c1`?
FMDV inh: -19%; Sm TGR block: 6%

Results for CCc1nc2ccc(C(=O)Nc3ccc4c(c3)OCO4)cc2nc1CC ?
FMDV inh: 49%; Cycloheximide cs: 27*; Shiga inhibitor: 35; Sm TGR block: 2%

Results for COCCNC(=O)C1(C(F)(F)F)C/C(=C\Cc2ccccc2)CCCO1 (stereo not drawn) ?
Cycloheximide cs: 14; Shiga inhibitor: 12

What do the screens show for `CCc1ccc(NCc2cc3cc4c(cc3n(CC(=O)Nc3ccccc3C)c2=O)OCCO4)cc1`?
FMDV inh: 17%; Sm TGR block: -31%

Results for CCn1c(C)c2c(C)nnc(C)c2c1C ?
FMDV inh: -10%; Cycloheximide cs: -4; Shiga inhibitor: -3; Sm TGR block: 45µM*

Results for O=C(NN1C(=O)/C(=C/c2cc([N+](=O)[O-])ccc2O)SC1=S)c1ccccc1O ?
Sm TGR block: 35µM*

What do the screens show for `O=C1OCc2cc(-n3cccc3)ccc21`?
FMDV inh: 23%; Cycloheximide cs: 17*; Shiga inhibitor: 28; Sm TGR block: -13%

Results for O=C1C2C(C(=O)N1/N=C/c1ccc(N3CCCCC3)o1)C1C=CC2C12CC2 (stereo not drawn) ?
FMDV inh: -9%; Cycloheximide cs: 8; Shiga inhibitor: 17; Sm TGR block: 4µM*

How did COc1ccc(C2/C=C\CN(CC3CCCCC3)C(Cc3ccccc3)C(=O)N2Cc2ccc(F)cc2)cc1 (stereo not drawn) do in these assays?
Cycloheximide cs: 6; Shiga inhibitor: 15

How did CCOc1ccccc1-c1noc(CSc2nnc(-c3ccccc3)n2-c2ccc(OC)cc2)n1 do in these assays?
FMDV inh: inconclusive; Sm TGR block: 0%

Results for COCCNC(=O)C1CCN(Cc2cc3ccccc3n2Cc2ccc(C)cc2)CC1 ?
FMDV inh: 15%; Sm TGR block: 9%

Results for N#C/C(=C\c1ccc[nH]1)Sc1nc2ccccc2s1 ?
FMDV inh: 3%; Cycloheximide cs: -1; Shiga inhibitor: -6; Sm TGR block: -18%

Results for Cc1cccc(NC(=O)C2CCCN2S(=O)(=O)c2ccc3nc(-c4ccccc4)[nH]c3c2)c1 (stereo not drawn) ?
FMDV inh: -26%; Sm TGR block: 0%

How did O=C1NC(=O)N(Cc2ccc(F)cc2)C(=O)/C1=C\c1ccc(N2CCCC2)cc1 do in these assays?
FMDV inh: 0%; Cycloheximide cs: -2; Shiga inhibitor: -6; Sm TGR block: 1.3µM*

How did Cc1nc2c(C(=O)N3CCCCC3)cnn2c(C)c1Cc1ccccc1F do in these assays?
FMDV inh: -4%; Cycloheximide cs: 71*; Shiga inhibitor: 157*; Sm TGR block: 6%

How did Cc1cc(NC(=O)c2ccc3[nH]c(C)c(C)c3c2)ccn1 do in these assays?
FMDV inh: -26%; Cycloheximide cs: 34; Shiga inhibitor: 52*; Sm TGR block: 16%
